According to the supplement of paper PMC11732987, “Enantioselective OTUD7B fragment discovery through chemoproteomics screening and high-throughput optimisation” (Communications Chemistry, 2025):

How the values were obtained:
Assay in all cases: log2 ratio of Biotin-Ahx-Ub-VS probe labelling (fragment/DMSO); higher = less target engagement (more negative = stronger competition), active = hit call of the paper (q ≤ 0.05, log2 ratio ≤ -1)
Conditions in all cases: compound concentration: 200 uM; treatment time: 3 h
[1] = molecular target: USP34 (UniProt Q70CQ2)
Method in brief: (§1)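 Triplicate samples of HEK293T lysate, 495 µg each, received fragment at 200 µM or vehicle for 3 h, followed by Biotin-Ahx-Ub-VS (0.5 µM final) for 1 h. After NeutrAvidin enrichment of labelled DUBs and LysC/trypsin digestion, peptides were run by diaPASEF LC-MS/MS. The values are average log2 fragment/vehicle ratios from global-median-normalised Spectronaut label-free quantities, tested by unpaired t-test on proteins having ≥2 unique peptides.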

[2] = molecular target: T1, USP36 (UniProt Q9P275)
T1 sequence (whole entry): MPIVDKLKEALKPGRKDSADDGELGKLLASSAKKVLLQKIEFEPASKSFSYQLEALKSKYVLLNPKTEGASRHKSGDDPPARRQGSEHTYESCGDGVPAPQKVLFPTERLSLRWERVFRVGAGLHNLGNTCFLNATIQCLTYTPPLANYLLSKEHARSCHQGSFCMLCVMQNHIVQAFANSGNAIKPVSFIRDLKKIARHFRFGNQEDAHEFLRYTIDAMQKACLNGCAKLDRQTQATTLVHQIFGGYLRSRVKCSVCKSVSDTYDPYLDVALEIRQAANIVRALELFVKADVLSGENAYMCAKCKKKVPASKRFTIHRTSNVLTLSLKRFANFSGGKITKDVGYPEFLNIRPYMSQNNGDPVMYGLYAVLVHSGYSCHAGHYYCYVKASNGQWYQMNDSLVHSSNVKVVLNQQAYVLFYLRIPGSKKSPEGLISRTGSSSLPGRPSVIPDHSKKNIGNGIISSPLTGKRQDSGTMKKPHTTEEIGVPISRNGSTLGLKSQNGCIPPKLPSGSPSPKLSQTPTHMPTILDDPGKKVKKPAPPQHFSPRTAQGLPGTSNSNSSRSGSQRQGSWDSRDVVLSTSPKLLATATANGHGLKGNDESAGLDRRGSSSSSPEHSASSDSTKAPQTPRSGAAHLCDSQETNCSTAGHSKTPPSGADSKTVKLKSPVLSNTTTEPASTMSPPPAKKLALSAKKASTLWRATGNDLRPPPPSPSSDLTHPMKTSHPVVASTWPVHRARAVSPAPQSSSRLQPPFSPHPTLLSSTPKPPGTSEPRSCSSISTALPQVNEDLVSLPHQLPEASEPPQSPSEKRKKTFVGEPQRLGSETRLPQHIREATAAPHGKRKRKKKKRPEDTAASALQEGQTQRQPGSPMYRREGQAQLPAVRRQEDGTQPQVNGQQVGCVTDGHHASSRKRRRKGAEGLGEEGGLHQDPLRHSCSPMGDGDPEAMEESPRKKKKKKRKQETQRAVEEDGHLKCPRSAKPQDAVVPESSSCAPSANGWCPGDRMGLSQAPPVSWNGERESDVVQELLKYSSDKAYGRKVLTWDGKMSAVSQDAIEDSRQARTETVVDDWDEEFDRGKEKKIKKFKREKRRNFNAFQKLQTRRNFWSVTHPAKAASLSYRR
Method in brief: as §1

[3] = molecular target: T2, USP38 (UniProt Q8NB14)
T2 sequence (whole entry): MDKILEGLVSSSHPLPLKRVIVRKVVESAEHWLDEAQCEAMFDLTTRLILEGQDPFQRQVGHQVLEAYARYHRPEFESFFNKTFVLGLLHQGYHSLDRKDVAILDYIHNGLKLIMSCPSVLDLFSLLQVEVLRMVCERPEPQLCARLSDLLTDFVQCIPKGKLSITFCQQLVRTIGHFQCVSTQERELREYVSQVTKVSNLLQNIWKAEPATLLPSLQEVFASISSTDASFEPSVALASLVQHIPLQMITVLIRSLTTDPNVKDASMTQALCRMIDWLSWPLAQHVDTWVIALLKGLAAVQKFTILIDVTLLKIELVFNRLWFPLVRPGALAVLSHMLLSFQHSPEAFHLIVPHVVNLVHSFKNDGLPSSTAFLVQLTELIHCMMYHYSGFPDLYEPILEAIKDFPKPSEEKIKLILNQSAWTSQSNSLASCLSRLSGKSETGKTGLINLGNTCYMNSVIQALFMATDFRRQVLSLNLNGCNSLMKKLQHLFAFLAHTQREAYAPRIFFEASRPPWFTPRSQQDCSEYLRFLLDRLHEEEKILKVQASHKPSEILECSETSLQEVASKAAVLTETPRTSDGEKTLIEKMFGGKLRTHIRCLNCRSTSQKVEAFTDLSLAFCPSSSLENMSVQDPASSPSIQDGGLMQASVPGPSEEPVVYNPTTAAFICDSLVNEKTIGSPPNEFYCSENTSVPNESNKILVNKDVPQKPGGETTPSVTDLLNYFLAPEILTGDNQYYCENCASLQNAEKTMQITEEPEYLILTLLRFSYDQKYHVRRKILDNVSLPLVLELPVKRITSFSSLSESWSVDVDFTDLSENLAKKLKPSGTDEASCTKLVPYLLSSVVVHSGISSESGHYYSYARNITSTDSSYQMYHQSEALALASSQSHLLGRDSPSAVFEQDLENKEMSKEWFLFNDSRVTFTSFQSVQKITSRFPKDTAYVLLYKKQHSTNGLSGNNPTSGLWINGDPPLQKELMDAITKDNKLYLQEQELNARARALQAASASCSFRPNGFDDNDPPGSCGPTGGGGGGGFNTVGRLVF
Method in brief: as §1

[4] = molecular target: T3, USP39 (UniProt Q53GS9)
T3 sequence (whole entry): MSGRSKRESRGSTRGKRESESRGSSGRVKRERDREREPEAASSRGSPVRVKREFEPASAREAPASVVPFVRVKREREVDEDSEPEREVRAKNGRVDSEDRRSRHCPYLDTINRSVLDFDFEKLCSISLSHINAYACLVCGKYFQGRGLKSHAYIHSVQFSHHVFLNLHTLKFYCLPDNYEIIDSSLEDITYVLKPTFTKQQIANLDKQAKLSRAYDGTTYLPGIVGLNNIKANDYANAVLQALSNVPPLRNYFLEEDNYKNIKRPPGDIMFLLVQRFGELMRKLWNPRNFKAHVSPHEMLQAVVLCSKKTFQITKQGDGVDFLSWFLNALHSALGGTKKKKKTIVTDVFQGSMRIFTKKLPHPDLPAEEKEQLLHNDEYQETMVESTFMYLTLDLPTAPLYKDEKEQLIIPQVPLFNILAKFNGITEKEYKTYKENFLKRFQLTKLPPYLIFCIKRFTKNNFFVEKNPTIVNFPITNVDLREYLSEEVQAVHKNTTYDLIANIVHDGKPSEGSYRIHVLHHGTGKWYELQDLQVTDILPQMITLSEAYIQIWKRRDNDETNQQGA
Method in brief: as §1

[5] = molecular target: T4, USP4 (UniProt Q13107)
T4 sequence (whole entry): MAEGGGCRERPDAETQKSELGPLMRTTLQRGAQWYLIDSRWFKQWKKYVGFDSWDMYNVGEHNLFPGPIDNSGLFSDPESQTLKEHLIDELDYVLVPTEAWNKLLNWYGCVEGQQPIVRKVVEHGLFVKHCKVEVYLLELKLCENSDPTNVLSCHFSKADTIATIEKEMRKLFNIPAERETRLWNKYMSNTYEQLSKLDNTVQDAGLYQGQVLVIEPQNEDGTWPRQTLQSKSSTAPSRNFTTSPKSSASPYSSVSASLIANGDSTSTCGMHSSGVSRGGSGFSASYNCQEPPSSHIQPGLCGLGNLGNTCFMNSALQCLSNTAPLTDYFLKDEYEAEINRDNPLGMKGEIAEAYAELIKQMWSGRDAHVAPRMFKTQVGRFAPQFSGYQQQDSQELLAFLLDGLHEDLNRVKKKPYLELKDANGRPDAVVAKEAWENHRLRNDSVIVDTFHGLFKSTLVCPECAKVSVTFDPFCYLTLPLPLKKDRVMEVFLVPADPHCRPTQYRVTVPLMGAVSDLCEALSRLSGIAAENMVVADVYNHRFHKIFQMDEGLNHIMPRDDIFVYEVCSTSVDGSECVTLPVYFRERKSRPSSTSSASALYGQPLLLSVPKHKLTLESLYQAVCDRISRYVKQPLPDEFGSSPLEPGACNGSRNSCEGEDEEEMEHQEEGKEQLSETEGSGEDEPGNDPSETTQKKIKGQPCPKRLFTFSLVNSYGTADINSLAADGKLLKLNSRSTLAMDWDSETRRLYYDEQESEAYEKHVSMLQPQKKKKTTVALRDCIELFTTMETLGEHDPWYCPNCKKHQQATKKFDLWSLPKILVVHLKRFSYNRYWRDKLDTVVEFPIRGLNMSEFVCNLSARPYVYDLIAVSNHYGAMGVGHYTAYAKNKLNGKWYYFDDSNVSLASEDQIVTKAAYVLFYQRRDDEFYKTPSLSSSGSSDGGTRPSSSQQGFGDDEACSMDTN
Method in brief: as §1

Measured: log2 ratio of Biotin-Ahx-Ub-VS probe labelling

Sequence of USP34 (Q70CQ2 whole entry, the tested form may be a part): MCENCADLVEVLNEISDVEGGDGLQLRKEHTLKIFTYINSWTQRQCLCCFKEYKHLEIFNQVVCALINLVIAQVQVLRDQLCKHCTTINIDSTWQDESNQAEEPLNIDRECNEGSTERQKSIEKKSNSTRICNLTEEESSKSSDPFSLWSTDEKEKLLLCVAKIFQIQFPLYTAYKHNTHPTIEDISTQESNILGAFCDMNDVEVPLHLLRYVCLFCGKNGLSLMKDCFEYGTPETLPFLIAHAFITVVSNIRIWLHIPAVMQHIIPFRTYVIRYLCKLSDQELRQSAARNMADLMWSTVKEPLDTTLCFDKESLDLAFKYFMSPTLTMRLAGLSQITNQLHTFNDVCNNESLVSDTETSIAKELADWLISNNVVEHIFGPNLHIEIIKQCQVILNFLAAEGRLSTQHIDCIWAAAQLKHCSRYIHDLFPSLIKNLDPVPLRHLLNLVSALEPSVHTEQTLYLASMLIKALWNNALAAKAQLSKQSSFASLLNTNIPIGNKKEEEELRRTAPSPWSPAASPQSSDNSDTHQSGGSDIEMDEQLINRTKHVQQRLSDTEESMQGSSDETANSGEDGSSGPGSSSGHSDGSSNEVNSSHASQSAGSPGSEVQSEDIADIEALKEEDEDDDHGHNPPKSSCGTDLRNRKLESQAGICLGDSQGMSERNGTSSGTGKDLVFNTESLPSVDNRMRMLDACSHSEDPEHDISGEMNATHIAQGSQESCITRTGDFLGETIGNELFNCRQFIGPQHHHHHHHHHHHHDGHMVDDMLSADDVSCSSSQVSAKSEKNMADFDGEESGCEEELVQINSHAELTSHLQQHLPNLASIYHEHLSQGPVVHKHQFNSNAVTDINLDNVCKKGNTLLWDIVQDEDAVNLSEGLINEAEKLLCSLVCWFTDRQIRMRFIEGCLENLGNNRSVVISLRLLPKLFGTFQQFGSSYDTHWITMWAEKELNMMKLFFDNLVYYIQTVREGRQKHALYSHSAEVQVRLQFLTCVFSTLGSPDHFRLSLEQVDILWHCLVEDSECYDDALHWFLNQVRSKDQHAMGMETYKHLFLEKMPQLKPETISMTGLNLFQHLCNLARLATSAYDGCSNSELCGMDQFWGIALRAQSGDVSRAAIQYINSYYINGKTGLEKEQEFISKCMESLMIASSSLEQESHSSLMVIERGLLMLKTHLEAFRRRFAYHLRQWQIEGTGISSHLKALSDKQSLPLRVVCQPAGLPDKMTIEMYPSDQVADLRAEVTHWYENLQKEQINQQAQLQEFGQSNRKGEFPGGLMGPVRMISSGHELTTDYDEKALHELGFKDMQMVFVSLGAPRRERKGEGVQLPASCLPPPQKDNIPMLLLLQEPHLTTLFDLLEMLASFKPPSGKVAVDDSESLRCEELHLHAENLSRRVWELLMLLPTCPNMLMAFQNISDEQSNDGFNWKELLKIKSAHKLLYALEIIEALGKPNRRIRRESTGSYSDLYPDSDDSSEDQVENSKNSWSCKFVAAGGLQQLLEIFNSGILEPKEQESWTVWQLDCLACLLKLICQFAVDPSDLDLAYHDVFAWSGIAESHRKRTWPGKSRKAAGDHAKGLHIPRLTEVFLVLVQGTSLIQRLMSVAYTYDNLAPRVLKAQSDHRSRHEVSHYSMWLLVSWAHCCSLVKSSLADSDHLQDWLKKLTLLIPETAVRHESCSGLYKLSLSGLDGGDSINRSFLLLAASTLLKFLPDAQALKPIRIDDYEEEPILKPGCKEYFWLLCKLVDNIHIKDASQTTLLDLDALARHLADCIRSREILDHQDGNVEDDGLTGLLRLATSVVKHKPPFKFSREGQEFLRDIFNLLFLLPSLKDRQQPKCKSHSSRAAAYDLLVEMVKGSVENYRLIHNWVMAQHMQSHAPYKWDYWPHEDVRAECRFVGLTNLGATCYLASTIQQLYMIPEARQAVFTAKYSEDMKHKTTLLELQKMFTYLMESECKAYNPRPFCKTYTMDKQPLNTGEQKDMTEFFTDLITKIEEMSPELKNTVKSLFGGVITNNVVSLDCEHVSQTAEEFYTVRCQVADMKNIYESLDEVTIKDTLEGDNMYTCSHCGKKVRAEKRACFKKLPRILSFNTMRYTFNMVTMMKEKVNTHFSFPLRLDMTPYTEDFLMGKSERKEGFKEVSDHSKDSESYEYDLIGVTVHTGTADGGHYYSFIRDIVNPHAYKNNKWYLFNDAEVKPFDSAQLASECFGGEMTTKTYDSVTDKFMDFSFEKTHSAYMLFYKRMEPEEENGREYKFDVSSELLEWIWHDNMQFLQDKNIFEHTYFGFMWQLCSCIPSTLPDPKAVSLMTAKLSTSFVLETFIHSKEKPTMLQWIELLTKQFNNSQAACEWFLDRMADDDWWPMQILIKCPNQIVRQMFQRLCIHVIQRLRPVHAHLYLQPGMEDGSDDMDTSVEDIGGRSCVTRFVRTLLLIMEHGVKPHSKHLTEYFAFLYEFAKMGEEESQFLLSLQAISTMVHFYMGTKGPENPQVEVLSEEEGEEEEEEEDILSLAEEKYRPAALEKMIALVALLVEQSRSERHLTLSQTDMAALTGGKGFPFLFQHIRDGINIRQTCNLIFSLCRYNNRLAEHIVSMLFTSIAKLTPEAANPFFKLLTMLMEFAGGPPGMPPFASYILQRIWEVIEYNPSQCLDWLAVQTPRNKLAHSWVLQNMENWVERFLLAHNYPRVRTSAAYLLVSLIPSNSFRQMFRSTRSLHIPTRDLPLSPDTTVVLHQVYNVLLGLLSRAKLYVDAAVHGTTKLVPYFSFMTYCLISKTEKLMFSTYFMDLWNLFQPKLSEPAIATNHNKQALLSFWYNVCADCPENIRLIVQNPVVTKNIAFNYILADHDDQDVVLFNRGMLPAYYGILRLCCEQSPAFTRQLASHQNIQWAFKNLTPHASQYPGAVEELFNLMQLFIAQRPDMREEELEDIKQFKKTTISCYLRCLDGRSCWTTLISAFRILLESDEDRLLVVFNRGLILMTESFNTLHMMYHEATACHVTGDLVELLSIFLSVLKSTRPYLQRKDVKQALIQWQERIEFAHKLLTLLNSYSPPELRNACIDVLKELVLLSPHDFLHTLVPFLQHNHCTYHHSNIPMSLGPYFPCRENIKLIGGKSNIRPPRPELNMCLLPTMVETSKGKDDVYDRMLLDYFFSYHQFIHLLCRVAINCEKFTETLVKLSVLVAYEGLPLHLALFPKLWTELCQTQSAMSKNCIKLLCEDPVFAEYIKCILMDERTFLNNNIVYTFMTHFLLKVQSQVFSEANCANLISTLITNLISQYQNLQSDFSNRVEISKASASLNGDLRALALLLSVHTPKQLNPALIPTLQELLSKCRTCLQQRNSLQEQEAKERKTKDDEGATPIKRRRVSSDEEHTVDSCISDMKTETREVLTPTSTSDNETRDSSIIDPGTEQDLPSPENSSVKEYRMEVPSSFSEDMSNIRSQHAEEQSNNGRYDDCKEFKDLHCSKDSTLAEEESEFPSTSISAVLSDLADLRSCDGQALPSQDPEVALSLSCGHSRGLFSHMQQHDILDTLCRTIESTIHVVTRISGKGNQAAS

O=C(CCl)Nc1cccc(NC(=O)c2ccccc2)c1
inactive: [1] 0.0355 | [2] -0.11 | [3] 0.15 | [4] 0.0551 | [5] 0.199
